High-throughput results deposited in PubChem BioAssay by several laboratories.
Compounds with a hit are over-represented: about 12% of the library has one in this group of screens.
Insulin prom inh: inhibitors of insulin promoter-driven GFP, primary screen, imaging, TRM-6 cells (human fetal islet line), eGFP reporter, cell count | AID 1273, 2008 | reporter expression induced with tamoxifen | inhibition, % at 2 µM | 130,000 tested, 0.9% active;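 active = inhibition above the mean plus 3 SD, with well images judged a real hit on visual review, cut at about 60% in these data, passing the limit was not always enough; inconclusive = inhibition over the cutoff but images rejected on review; inactive = inhibition not above the cutoff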
ROMK primary: ROMK potassium channel modulators, primary screen, cell-based, thallium flux, MLSMR library. ATP-sensitive inward rectifier potassium channel 1 (Homo sapiens), P48048. Tet-inducible ROMK, thallium flux fluorescence; actives lie on both sides. B-score at 10 µM. 130,000 tested, 2% active;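 active = signal ratio slope over the read window, or its plate-corrected B-score, at least 3 SD from the plate mean, either direction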;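 also: B-score of the F/F0 ratio slope over 7 to 12 s after thallium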
Lmaj promast: Leishmania major promastigote growth inhibition, primary screen. inhibition, % at 10 µM. 200,000 tested, 9% active. Leishmania major promastigotes, resazurin fluorescence viability; in the data active = inhibition above about 50%;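 also: promastigotes grown with compound for 44 hours at 28 °C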
KCC2 mod: KCC2 cotransporter modulators, thallium flux, primary screen, cell-based, HEK293 KCC2, FluoZin-2 fluorescence, MLSMR. Solute carrier family 12 member 5 (Homo sapiens), Q9H2X9. KCC2 cells, thallium flux FluoZin-2 fluorescence. B-score of Tl+ flux slope (higher = more flux/activation; lower = inhibition) at 10 µM. 190,000 tested, 2.2% active. AID 1456, 2008;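 active = thallium flux slope and its plate-corrected score both differing from the plate sample mean at a set confidence after two filtering rounds, in either direction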;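 also: slope of fluorescence scaled to starting intensity during 10 to 20 s after thallium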
Ins promoter up: insulin promoter activators in MIN6 cells, imaging, high-content screening, mouse beta cells. MIN6 insulin promoter-GFP reporter; active compounds read high. z-score at 5 µM. 190,000 tested, 0.3% active. AID 1625, 2009;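 active = z-score above 3 at 5 µM with at least 500 cells counted in the well; inconclusive = wells under 500 cells, flagged as cytotoxic or low count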
WT yeast gro inh: growth inhibition of WT strain, primary screen, mitochondrial fusion inhibitor project, WT and mutant strains, chemical genetic | AID 1362, 2008 | inhibition, % at 10 µM | mitochondrial fusion phenotypic screen | 190,000 tested, 2.1% active; in the data active = inhibition above about 58%; tested in S. cerevisiae
An asterisk follows results filed as active; ? = inconclusive; . = no result given.

SMILES | Insulin prom inh | ROMK primary | Lmaj promast | KCC2 mod | Ins promoter up | WT yeast gro inh
CCOC(=O)CN1C(=O)S/C(=C/c2ccc(O)c([N+](=O)[O-])c2)C1=O | -22 | . | 52* | -0.33 | 0.05 | 8
Cc1ccc(C2c3c(C)nn(-c4ccc([N+](=O)[O-])cc4)c3N=C3C(=O)Nc4ccccc4N32)cc1 (stereo not drawn) | . | -0.041 | 99* | -0.81 | -0.06 | 3
COc1ccc2[nH]c(=O)c(CN(C(=O)c3ccco3)C3CCCCC3)cc2c1 | -30 | 0.79 | 94* | -0.0049 | 1.3 | .
OCC1(Cc2ccc(Cl)cc2)CCN(Cc2ccc(F)c(F)c2)CC1 | . | . | . | 0.025 | -1 | .
O=C(C1=C[C@@H](C2CCCCC2)C[C@@H](OCc2ccc(CO)cc2)O1)N1CCN(Cc2ccc3c(c2)OCO3)CC1 | . | . | 57* | 0.92 | 0.15 | 76*
CC(C)C(C)NC(=O)COc1ccc(OCc2ccccc2)cc1 (stereo not drawn) | -52 | -0.5 | -7 | -0.26 | -1.1 | 34
Cc1ccc(C(C)C)cc1OCCCCN1CCCC1 | -41 | -0.21 | 99* | 0.51 | 0.78 | 32
Cc1cc(Nc2ccccc2)nn1C(=O)c1ccc([N+](=O)[O-])cc1 | -63 | 0.0034 | -3 | -1.4 | -0.12 | -6
CCCCN(C)C1CCN(C(=S)Nc2cccc(SC)c2)CC1 | . | -2.3 | 90* | 0.59 | -0.5 | 9
Cn1c(=O)oc2cc(S(=O)(=O)N3CCN(Cc4ccc5c(c4)OCO5)CC3)ccc21 | . | -0.32 | 76* | . | -0.18 | 6
Cc1cc(NC(=O)CCC(=O)N(CC(=O)NC2CCCC2)c2cccc(C)c2C)no1 | -38 | -0.76 | 1 | 0.23 | . | .
CCOC(=O)c1[nH]c(C)c(C(=O)OCC)c1C | . | . | 6 | -1 | 2 | 16
Cc1ccc(-n2nnnc2-c2cnc(N3CCCC3)nc2C(F)(F)F)cc1 | 17 | -1.2 | 3 | -1.6 | -2 | 6
CCC(Sc1nc2c(cnn2-c2ccccc2)c(=O)[nH]1)C(=O)OC (stereo not drawn) | . | . | -4 | -0.8 | 1.3 | 12
COc1ccccc1OCCCCN1CCN(c2ccccc2OC)CC1 | 29 | . | 2 | -0.19 | . | -10
O=C(Cn1cnc2c(nnn2Cc2ccc(F)cc2)c1=O)NCc1ccc(F)cc1 | 0 | -0.52 | -11 | -2 | 1.1 | -6
CCCCCCCCC(=O)N/N=C/c1ccccn1 | . | . | 6 | . | -0.71 | -8
Nc1[nH]n2c(=O)c3c(nc2c1N=Nc1ccccc1)CCCC3 | . | 0.049 | 91* | 0.36 | 0.52 | 80*
COCC(=O)NC1CC2CCCC(C1)N2Cc1ccccc1 (stereo not drawn) | . | . | 0 | . | . | 5
CCOC(=O)C1CCN(C2CCN(Cc3nc(-c4ccccc4)no3)CC2)CC1 | . | . | 80* | 0.77 | 0.32 | -4
CC1CCCN(CCSc2ccc(Cl)cc2)C1 (stereo not drawn) | 21 | . | 72* | -0.26 | -0.27 | 10
O=C1C=C(Nc2ccccc2)c2ccccc2C1=O | . | -0.45 | 100* | 0.16 | -0.3 | 74*
C=CCn1c(SCc2csc(-c3ccc(Cl)cc3)n2)nnc1-c1ccccc1OC | . | . | 70* | -1 | -0.54 | 57
Cc1c(N=C2SCC(=O)N2/N=C\c2ccc(Br)cc2)c(=O)n(-c2ccccc2)n1C | -20 | -0.069 | 76* | 0.07 | 0.04 | 18
CCN(CC)S(=O)(=O)c1ccc(N2CCCC2)c(NC(=O)Cc2ccc(OC)cc2)c1 | 33 | -0.55 | -2 | -0.14 | -0.45 | 4
SMILES | Insulin prom inh | ROMK primary | Lmaj promast | KCC2 mod | Ins promoter up | WT yeast gro inh
C=CCOC(=O)C1=C[C@@H](c2coc3ccccc3c2=O)C[C@@H](OCc2ccc(CO)cc2)O1 | . | . | 32 | -0.14 | 0.37 | 68*
O=C(Nc1cccc(NC(=O)c2cccs2)c1)c1ccc2c(c1)OCO2 | 53 | 0.59 | 16 | -0.26 | -1 | -13
CCOC(=O)NCc1ccc(S(=O)(=O)Nc2ccccc2C)cc1 | . | . | 3 | -0.51 | -0.44 | 10
C=CCNc1nc(N2CCCC2)nc2ccccc12 | 79* | . | 100* | . | -0.85 | 5
O=[N+]([O-])c1cc(S(=O)(=O)N2CCCCC2)ccc1NCc1cccc(Cl)c1 | . | . | 10 | -0.62 | -1 | 6
O=C(CSc1nnc2ccccn12)N1CCc2ccccc21 | 17 | -0.21 | -7 | . | 0.44 | -26
O=S(=O)(c1ccc2ccccc2c1)N1CCN(C2CCN(Cc3ccccc3)CC2)CC1 | . | -0.83 | 97* | -0.096 | -0.9 | 22
N#CC1=C(N)OC2=C(C(=O)CC(c3ccccc3)C2)C1c1cccnc1 (stereo not drawn) | -21 | 0.079 | 93* | 0.39 | 0.13 | -9
CN(C)c1ccc(C(CNC(=O)c2ccccc2)c2c[nH]c3ccccc23)cc1 (stereo not drawn) | 25 | 0.029 | 14 | -0.062 | 0.28 | 44
Cc1nn(-c2ccccc2)c2sc(C(=O)N(CC(=O)NC(C)(C)C)Cc3ccco3)cc12 | . | -1.9 | 60* | -1.7 | -1.6 | 3
COc1ccccc1NC(=O)NC1(C(=O)N2CCC(O)CC2)CCCCC1 | -18 | -5* | -7 | 0.067 | -0.32 | -20
Cc1ccc(-n2sc3ccccc3c2=O)cc1S(=O)(=O)N1CCCCC1 | 75* | 0.25 | 89* | 1.2 | -0.44 | 94*
CCc1sc(NC(=O)CN2CCOCC2)nc1-c1ccccc1 | 13 | . | 38 | -0.37 | -2.2 | -4
O=C(CSc1nnc(SCc2ccc(Cl)cc2)s1)N/N=C/c1c[nH]c2ccccc12 | -4 | . | 65* | -2.4 | 0.07 | 3
CCOC(=O)C1=C(CSc2nc3ccccc3s2)NC(=O)NC1c1cc(C)ccc1C (stereo not drawn) | . | . | 60* | . | -1.2 | 13
CCOC(=O)Cn1c(CN2CCOCC2)nc2c1c(=O)[nH]c(=O)n2C | . | . | -3 | -0.34 | 1.6 | -5
Cc1ccccc1-n1c(-c2ccco2)n[nH]c1=S | 27 | 1.3 | -7 | -0.21 | 0.58 | 2
COc1ccccc1C(=O)Nc1ccc2c(c1)nc1n2CCN(Cc2ccccc2)C1 | . | 0.59 | 21 | -0.48 | -0.28 | 17
CCOc1ccc(CN2CCN(CCCn3cccn3)CC2CCO)cc1 (stereo not drawn) | . | 0.13 | 92* | -1.7 | . | 1
CCN(Cc1ccncc1)Cc1c(O)ccc2ccccc12 | 36 | 0.0011 | 1 | -0.0076 | 0.6 | -14
C=CCn1c(SCC(=O)Nc2ccc3c(c2)CCC3)nc2ccccc2c1=O | -83 | -0.46 | 6 | -0.45 | 0.09 | 4
CCCCSc1nnc(CNC(=O)C23CC4CC(CC(C4)C2)C3)n1Cc1ccccc1 | . | . | 27 | -0.67 | -0.2 | 59*
Cc1onc(-c2c(F)cccc2Cl)c1C(=O)Nc1sc2c(c1C(N)=O)CCC2 | 17 | 1.1 | 63* | -0.15 | 0.79 | 67*
CCC(=O)NC(Nc1cc(C)cc(C)n1)(C(F)(F)F)C(F)(F)F | 31 | 0.47 | 0 | 2 | 0.02 | -10
CCOc1ccc(-c2nc(N)ncc2Oc2ccc(OC)cc2)c(O)c1 | . | . | . | 0.92 | -0.1 | .
CN1CCN(C(=O)c2cc3sccc3n2CC(=O)c2ccccc2)CC1 | . | . | 7 | 0.81 | 0.16 | -3
